# Assay outcomes (PubChem BioAssay)
# D3 antag: antagonists of human D3 dopamine receptor | P35462 | D3R cells, DiscoveRx beta-arrestin luminescence, antagonist mode; active compounds read low | max response, negative = inhibition, % | hit rate 2.5% among 360,000; in the data active = max response below about -50%; inconclusive = no clear call, values can overlap the other calls; note: % is set by controls: 0 for no effect and ±100 for the full control effect
# Target sequence (P35462 whole entry, looked up): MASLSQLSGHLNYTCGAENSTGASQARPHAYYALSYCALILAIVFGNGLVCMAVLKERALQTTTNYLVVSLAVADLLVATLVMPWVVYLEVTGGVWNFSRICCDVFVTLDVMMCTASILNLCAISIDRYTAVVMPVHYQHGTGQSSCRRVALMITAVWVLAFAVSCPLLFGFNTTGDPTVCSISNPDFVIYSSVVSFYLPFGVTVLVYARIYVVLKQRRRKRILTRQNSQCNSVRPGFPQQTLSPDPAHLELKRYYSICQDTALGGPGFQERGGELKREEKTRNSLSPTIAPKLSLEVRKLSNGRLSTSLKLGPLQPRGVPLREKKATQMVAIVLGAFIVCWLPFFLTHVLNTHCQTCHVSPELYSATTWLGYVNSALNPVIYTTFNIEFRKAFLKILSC
#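 Cells plated overnight at 1500 cells/well, then exposed to library compounds with dopamine controls for 90 minutes at 37 degrees C. DiscoveRx reagent added for 30–60 minutes at room temperature; luminescence read, quantitative HTS format.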
# a7 integrin act: integrin-mediated muscular dystrophy alleviation activation | Potency, µM (top dose mostly 38.3 µM), for the others: at the highest dose activation, hits mostly activators | hit rate 0.064% among 350,000 | alpha7betagal myoblasts, beta-gal FDG fluorescence, 48 h; active = well fitted activation curve with a large enough effect; inconclusive = small, poorly fitted or top-dose-only effect; inactive = no such curve, though single readings can be large or run the other way;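 note: potency is the fitted concentration of half-maximal effect; 100% = response of the positive control SU9516; nearly all actives have a fitted effect of over 60% in size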
#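 Alpha7betagal+/- myoblasts (passage 13) were plated 16-24 hr, then exposed to compounds (1:260 dilution of DMSO stock) for 48 hours at 37C. After MPER lysis, β-galactosidase reporter activity was read as FDG fluorescence (ex 480/em 540) after 30 minutes.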
# D3 ag: agonists of human D3 dopamine receptor; P35462; D3R DiscoveRx beta-arrestin cells, luminescence, 90 min; max activation, %; hit rate 0.58% among 410,000; in the data active = max activation above about 30%; note: 0% is about no effect
#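 Agonist mode: compounds and dopamine controls were applied to plated cells for 90 min at 37 degrees C after an overnight attachment at 1500 cells/well. Luminescent read-out followed 30 - 60 minutes at room temperature with DiscoveRx detection reagent.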
# * = called active by the depositor; ? = inconclusive; · = not tested or not shown; ! = not active in a repeat; [ ] = remark or other dose. The list is not random: actives were taken first. Their share in the collection is about 2.9%.
SMILES,D3 antag,a7 integrin act,D3 ag
COc1ccc(C(=O)Nc2cc(-c3ccccc3)nn2-c2ccccc2)cc1,·,·,3
CC(C)N1C(=O)S/C(=C/c2ccc(Sc3nc4ccccc4[nH]3)o2)C1=O,7,-57%,8
COc1ccc(-n2nnnc2C(c2cccc(OC)c2OC)N2CCN(C/C=C/c3ccccc3)CC2)cc1 (centres undefined),-86*,·,-9
O=C(NCCCNCc1ccccc1)c1ccccn1,-66*!,11%,-15
CCCCNC(=O)c1ccc(CNc2c(N3CCC(C(=O)OCC)CC3)c(=O)c2=O)cc1,4,17%,-1
CC(C)(C)c1ccccc1OCCOCCN1CCCCCC1,-62*,-71%,-14
Cc1cc(C)c2c(=O)cc(CSc3nnc(COc4ccccc4C)n3C)[nH]c2c1,·,·,-3
COc1ccc(C)cc1NC(=O)CN(C)S(=O)(=O)c1ccc2c(c1)c(=O)n(C)c(=O)n2C,-2,-7%,2
COc1ccccc1OCCSc1nc2ccccc2n1CCO,-1,-19%,0
OCCC1CN(Cc2cc(F)ccc2-n2cccn2)CCN1Cc1ccc(F)cc1 (centres undefined),-14,18%,-22
Cc1cccc(N(CC(=O)N2CCCCCC2)S(C)(=O)=O)c1C,5,28%,5
COc1ccccc1-c1nnc(NC(=O)C(C)C)s1,-75*,-7%,-2
O=C(c1cc2ccccc2o1)N1CCN(CCOc2ccccc2)CC1,25,2%,58*
O=C(CCc1nc(-c2ccccc2Cl)no1)NCC1CCCO1 (centres undefined),2,-18%,3
CC(C)N1C(=O)NC2(c3ccccc3)N(C)C(=O)N(C)C12c1ccccc1 (centres undefined),2,-20%,2
Cc1ccc2c(c1)N(C(=O)N1CCC(C(=O)NCc3ccccc3F)CC1)CC(C)O2 (centres undefined),·,·,-9
Cc1ccc(Sc2nc(-c3ccccc3)nnc2C(F)(F)F)cc1,-70*,16%,-5
CCN(CC)S(=O)(=O)c1ccc(C(=O)Nc2nnc(-c3ccco3)o2)cc1,7,-40%,-3
O=C(Cn1cc(S(=O)(=O)Cc2ccccc2)c2ccccc21)N1CCOCC1,20,-8%,0
Cc1cc(C(=O)Nc2ccc(Nc3ccccc3)cc2)ccc1[N+](=O)[O-],10,-2%,0
O=C(Nc1ccccn1)c1ccc2ccccc2c1O,14,42%,7
CC1CCC(=O)N(CCSc2ccccc2)CC1 (centres undefined),13,6%,-6
COCCn1nnnc1SCC(=O)N1CCCCC1,3,21%,0
CC(=O)N1CCc2c(sc(NC(=O)Cc3ccccc3)c2C(N)=O)C1,0,8%,-10
CCOC(=O)C1(C)CCN1C(=O)c1ccccc1OC (centres undefined),9,·,-6
SMILES,D3 antag,a7 integrin act,D3 ag
Cc1ccc(N=C2C(=O)Nc3ccc(Br)cc32)cc1,-67*,-37%,-20
S=c1[nH]nc(COc2ccc3ccccc3c2)o1,-62*,-14%,0
COc1ccc(C(c2nnnn2Cc2ccccc2)N2CCN(C/C=C/c3ccccc3)CC2)cc1 (centres undefined),-96*,·,-16
COc1ccc(CC(=O)NNC(=O)c2ccccn2)cc1,-12,-5%,2
O=c1/c(=C\c2cccnc2)sc2nc3ccccc3n12,-16,9%,21
Cn1c(=O)c2ccccc2n(CC(=O)NC2CCCCC2)c1=O,-4,21%,-8
Cn1c(CNC2CCCCC2)c(C#N)c2ccccc21,-77*,-43%,-6
COc1ccc(C(=O)/C=C/Sc2nc3ccccc3o2)cc1,-105*,-57%,-17
COCCCN1CCN(C2Cc3ccccc3Sc3ccc(Cl)cc32)CC1 (centres undefined),-97*,-40%,-17
CCc1nn(CC(=O)N2CCN(c3cccc(OC)c3)CC2)c(=O)c2cc3occc3n12,·,·,-5
CCCCn1nnnc1C(c1ccccc1)N1CCN(c2ccc(OC)cc2)CC1 (centres undefined),0,·,-10
O=C(C[n+]1cccc(CNC(=O)c2ccc(OC(F)F)cc2)c1)Nc1ccc(F)cc1,-28,16%,-12
OCC[C@H]1C[C@@H](O)[C@H](O)[C@]2(Cc3ccccc3CCO2)O1,-9,-44%,31*
CCc1nc2ccc(C(=O)NCCCN(C)C)cn2c1N(C)CCCc1ccccc1,-11,·,-20
COCCCN1C(=O)c2ccc(C(=O)NCCc3ccccc3)cc2C1=O,7,34%,-2
c1ccc2c(NCCc3c[nH]c4ccccc34)c3ccccc3nc2c1,?,-59%,-2
CC(=O)N1CCN(C(=O)c2cc3c(s2)CCCC3)CC1,-19,26%,8
Cc1ccccc1N1C(=O)c2sc3nc4c(c(=O)n3c2C1=O)CCC4,-57*,-3%[7.66 µM],-3
Cc1cccc(Nc2nc(N)c([N+](=O)[O-])c(N3CCCC(C)C3)n2)c1 (centres undefined),6,-48%,4
C/C=C(/C)C(=O)O[C@H]1[C@@H](O)c2c(ccc3ccc(=O)oc23)OC1(C)C,-11,-17%,-4
CC12CCC(C(=O)N(CCCN3CCN(Cc4ccccc4)CC3)C1=O)C2(C)C (centres undefined),-18,-17%,-13
Cc1nc(SCC(=O)NCC2COc3ccccc3O2)c2c(C)c(C)sc2n1 (centres undefined),-26,2%,93*
COc1ccc([C@H]2CC(=O)C=C(c3cccc(CO)c3)C2)cc1OC,31,-34%,8
CCCc1cc(=O)oc2cc(C)c3c(C)coc3c12,-14,-24%,2
FC(F)(F)c1ccc(Cl)c(NC(=S)N/N=C/c2ccccc2Cl)c1,-66*,-47%,-1
SMILES,D3 antag,a7 integrin act,D3 ag
O=C(c1ccc2c(c1)N(Cc1ccccc1F)C(=O)c1ccccc1S2(=O)=O)N1CCCC1,19,-25%,-3
CN1CCC(=C2c3ccccc3CCc3cccnc32)CC1,·,·,-25
COc1cc(SC)ccc1C(=O)NCCOc1ccc(Cl)cc1,17,7%,2
O=C(CSC(=S)N1CCOCC1)Nc1nc(-c2ccccc2)c(-c2ccccc2)o1,-30,-22%,7
CC(C)Oc1cc(F)ccc1-c1cc(C(=O)NCC2CCCCC2)[nH]n1,-83*,·,-11
C[C@@H](NC(=O)c1nc[nH]c1C(=O)NCC(=O)OCc1ccccc1)c1ccccc1,76,18%,47*
Cc1ccc2c(c1)N(CC(=O)N1CCCC1)C(=O)c1cccnc1O2,-86*,?,-2
COc1ccc(N(CC(=O)NCCc2ccccc2)C(=O)CCC(=O)Nc2nccs2)cc1,-14,-4%,-12
C=CCNC(=O)/C(C#N)=C/c1c(N2CCN(c3cccc(Cl)c3)CC2)nc2c(C)cccn2c1=O,-59*,-1%,-33
O=C(NNC(=S)Nc1ccc(Br)cc1Cl)c1ccncc1,-29,-10%,4
c1nc(N2CCN(Cc3ccc4c(c3)OCO4)CC2)c2[nH]cnc2n1,-62*,18%,-9
